Inconclusive results are not listed. Unmarked numbers belong to inactive results. Activity calls are given as the source filed them. Calls come from the whole dose curve; as a rule, active = well fitted cell-killing curve with a large enough effect; inconclusive = small, poorly fitted or top-dose-only effect; inactive = no such curve, though single readings can be large or run the other way.
Experiment: qHTS of pediatric cancer cell lines to identify multiple opportunities for drug repurposing: Primary screen for Rh41 cells (AID 1347108); note: nearly all actives have a fitted effect of over 70% in size;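 for activity change, negative = cytotoxic: luminescence drop marks cytotoxic hits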
Conditions: Rh41 rhabdomyosarcoma viability, CellTiter-Glo luminescence, 48 h; series mostly up to 46 µM; activity change, negative = cytotoxic: at the top concentration
In short: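 ATP-based luminescence (CellTiter-Glo) quantifies viability after a 48-hour exposure. Compounds are dosed across 8 or 11 final concentrations; DMSO and 2.3 µM bortezomib serve as controls.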
Potency is the fitted concentration of half-maximal effect.

SMILES	activity change, negative = cytotoxic	Potency
COc1cc(C[C@@H](C)N)c(OC)cc1Br	0.706% [at 92.7 µM]	
NC(=O)OCCCc1ccccc1	34.6%	
C[C@]12CC[C@H]3[C@@H](CCC4=CC(=O)CC[C@@]43C)[C@@H]1CC[C@@H]2C(=O)O	27.4%	
Cc1ncc2n1-c1ccc(Cl)cc1C(c1ccccc1F)=NC2	0.725%	
CC(C)C(Br)C(=O)NC(N)=O (centres undefined)	12.7%	
CCC(=O)C(CCN(C)C)(c1ccccc1)c1ccccc1	4.37%	
CNC(=O)NC(O)C(Cl)(Cl)Cl (centres undefined)	6.37%	
Nc1ccc(Cl)cc1C(=O)c1ccccc1F	25.2%	
CCN1CCCC1CNC(=O)C(O)(c1ccccc1)c1ccccc1 (centres undefined)	24.9%	
Oc1c(Br)cc(Br)cc1Br	24.6%	
O=c1n(Cl)c(=O)n(Cl)c(=O)n1Cl	28%	
C[C@H](N)[C@H](O)c1ccc(O)c(O)c1	1.38%	
C[C@]12CC[C@H](O)CC1=CC[C@@H]1[C@@H]2CC[C@]2(C)C(=O)CC[C@@H]12	18.8%	
O=C(O)c1nn(Cc2ccc(Cl)cc2Cl)c2ccccc12		inactive
COc1cc(N)c(Cl)cc1C(=O)NC1CN2CCC1CC2 (centres undefined)	13.3%	
Cc1nnc2n1-c1sc(CCC(=O)N3CCOCC3)cc1C(c1ccccc1Cl)=NC2	5.9%	
O=C(NC(=O)c1c(F)cccc1F)Nc1cc(Cl)c(OC(F)(F)C(F)C(F)(F)F)cc1Cl (centres undefined)	23.3%	

SMILES	activity change, negative = cytotoxic	Potency
CCN(Cc1ccc(Cl)nc1)/C(=C/[N+](=O)[O-])NC	26.4%	
C=CC[C@]1(O)CC[C@H]2[C@@H]3CCC4=CC(=O)CCC4=C3C=C[C@@]21C	4.56%	
O=C(O)CCCCCCNC1c2ccccc2CCc2ccccc21	18.2%	
CNC(C)Cc1ccccc1OC (centres undefined)	-5.62%	
COc1cc(C[C@@H](C)N)c(OC)cc1C	1.85% [at 92.7 µM]	
CC[C@H]1C[C@@H]2C[C@H]3c4[nH]c5ccc(OC)cc5c4CCN(C2)[C@@H]13		30 µM (active)
O=C(CCCN1CCC(n2c(=O)[nH]c3ccccc32)CC1)c1ccc(F)cc1	-5.23%	
CC[C@]1(O)CC[C@H]2[C@@H]3CCC4=CCCC[C@@H]4[C@H]3CC[C@@]21C	-12.3%	
OC(c1ccccc1)(c1ccccc1)C1CCNCC1	22.6%	
CCCCC1C(=O)NC(=O)N(C2CCCCC2)C1=O (centres undefined)	17.9%	
COc1cc(CC(C)N)cc2c1OCO2 (centres undefined)	-12.8% [at 92.7 µM]	
CC(C)=C[C@@H]1[C@@H](C(=O)OCc2coc(Cc3ccccc3)c2)C1(C)C	14.1%	
CN1C[C@@H](NS(=O)(=O)N(C)C)C[C@@H]2c3cccc4c3c(cn4C)C[C@H]21	8.6%	
Nc1ccccc1C(=O)OCC(O)CO (centres undefined)	19.1%	
CC1COC2(c3ccccc3Cl)c3cc(Cl)ccc3NC(=O)CN12 (centres undefined)	20.4%	
CCN(CC)C(C)C(=O)c1ccccc1 (centres undefined)	36.2%	
CCNc1nc(Cl)nc(NCC)n1	5.67%	

Reference: PubChem BioAssay (NCATS)
